According to PubChem BioAssay (NCI):
The panel holds about 83,000 compounds, 20% with a hit somewhere; the sample as a whole holds those more often.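 Each cell line was grown in a 96-well plate and treated with one concentration of compound for 48 hours. Values below 10 were considered active.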 Calls of active or inactive are those of the source.

Columns and labels:
Assay in all cases: NCI-60 one-dose screen, 48 h (100 = growth as untreated, 0 = no growth, -100 = all killed)
Details in all cases: 10 µM unless noted
SK-MEL-2 melanoma = tested on: SK-MEL-2 melanoma
EKVX NSCLC = tested on: EKVX NSCLC
SN12C renal = tested on: SN12C renal
UO-31 renal = tested on: UO-31 renal
TK-10 renal = tested on: TK-10 renal
ACHN renal = tested on: ACHN renal
CAKI-1 renal = tested on: CAKI-1 renal
A498 renal = tested on: A498 renal
MOLT-4 leukemia = tested on: MOLT-4 leukemia
SR leukemia = tested on: SR leukemia
RPMI-8226 leukemia = tested on: RPMI-8226 leukemia
OVCAR-5 ovarian = tested on: OVCAR-5 ovarian
OVCAR-4 ovarian = tested on: OVCAR-4 ovarian
SK-OV-3 ovarian = tested on: SK-OV-3 ovarian
IGROV1 ovarian = tested on: IGROV1 ovarian
OVCAR-3 ovarian = tested on: OVCAR-3 ovarian
HS 578T breast = tested on: HS 578T breast
NCI/ADR-RES ovarian = tested on: NCI/ADR-RES ovarian
OVCAR-8 ovarian = tested on: OVCAR-8 ovarian
CCRF-CEM leukemia = tested on: CCRF-CEM leukemia

Measured: growth

COc1cc(COC(=O)CCCCC[P+](c2ccccc2)(c2ccccc2)c2ccccc2)c(OC)c2c1OCO2
inactive: SK-MEL-2 melanoma 68.4% | EKVX NSCLC 73% | SN12C renal 51% | UO-31 renal 91.4% | TK-10 renal 75.6% | ACHN renal 98.5% | CAKI-1 renal 72.7% | A498 renal 52.5% | MOLT-4 leukemia 93.3% | OVCAR-5 ovarian 76.9% | OVCAR-4 ovarian 41.2% | SK-OV-3 ovarian 76.6% | IGROV1 ovarian 28.6% | OVCAR-3 ovarian 48.7% | HS 578T breast 70.8% | NCI/ADR-RES ovarian 104%
active: SR leukemia 0.217% | RPMI-8226 leukemia -23.1%

COc1ccc(Cc2nc3cc(OC)c(OC)cc3c(=O)[nH]2)cc1
inactive: SK-MEL-2 melanoma 105% | EKVX NSCLC 105% | SN12C renal 67.9% | UO-31 renal 69.6% | TK-10 renal 237% | ACHN renal 72.2% | CAKI-1 renal 95.7% | A498 renal 122% | MOLT-4 leukemia 80.7% | SR leukemia 36.1% | RPMI-8226 leukemia 52.6% | OVCAR-5 ovarian 78.6% | OVCAR-4 ovarian 105% | SK-OV-3 ovarian 148% | IGROV1 ovarian 65.7% | OVCAR-3 ovarian 78.9% | HS 578T breast 77.5% | NCI/ADR-RES ovarian 74.8%

Cc1cccc(C)c1-c1cc(Cc2ccc(Cl)cc2)c(=O)[nH]n1
inactive: SK-MEL-2 melanoma 114% | EKVX NSCLC 92.8% | SN12C renal 89.5% | UO-31 renal 52.5% | TK-10 renal 114% | ACHN renal 112% | CAKI-1 renal 146% | A498 renal 104% | MOLT-4 leukemia 74.3% | RPMI-8226 leukemia 52.2% | OVCAR-5 ovarian 96.5% | OVCAR-4 ovarian 97.6% | SK-OV-3 ovarian 103% | IGROV1 ovarian 77.6% | OVCAR-3 ovarian 103% | HS 578T breast 94% | NCI/ADR-RES ovarian 96.1%
active: SR leukemia 4.66%

CCN1C(=O)N(CC)C2C1NN=c1s/c(=C3\C(=O)Nc4ccccc43)c(=O)n12 (stereo not drawn)
active: A498 renal -26.6% | OVCAR-3 ovarian -12.8%
inactive: SK-MEL-2 melanoma 37.6% | EKVX NSCLC 65.3% | SN12C renal 34% | UO-31 renal 42.9% | TK-10 renal 60.5% | ACHN renal 43% | CAKI-1 renal 35.5% | MOLT-4 leukemia 46.1% | SR leukemia 18.4% | RPMI-8226 leukemia 36.9% | OVCAR-8 ovarian 31.6% | OVCAR-5 ovarian 50.6% | OVCAR-4 ovarian 51.1% | SK-OV-3 ovarian 18.4% | IGROV1 ovarian 35.2% | HS 578T breast 13.2% | NCI/ADR-RES ovarian 42%

O=C(Nc1ccc(F)cc1)c1c(NC(=O)C(F)(F)F)sc2c1CCCCC2
inactive: TK-10 renal 15.5% | OVCAR-5 ovarian 22.7% | IGROV1 ovarian 18.1%
active: SK-MEL-2 melanoma -26.8% | EKVX NSCLC -2.06% | SN12C renal 2.15% | UO-31 renal -0.296% | ACHN renal 1.59% | CAKI-1 renal -19.1% | A498 renal -57% | MOLT-4 leukemia 3.21% | SR leukemia 2.35% | RPMI-8226 leukemia -36.8% | OVCAR-8 ovarian 8.06% | OVCAR-4 ovarian 4.42% | SK-OV-3 ovarian -16.8% | OVCAR-3 ovarian 4.39% | HS 578T breast -6.84% | NCI/ADR-RES ovarian 0.19%

N#Cc1ccc(-c2ccc3c(c2)NC(=O)/C3=C\c2ccc[nH]2)cc1
inactive: SK-MEL-2 melanoma 89.3% | EKVX NSCLC 26.5% | SN12C renal 95.8% | UO-31 renal 72% | TK-10 renal 54.4% | ACHN renal 101% | CAKI-1 renal 82.4% | CCRF-CEM leukemia 103% | MOLT-4 leukemia 109% | SR leukemia 22.2% | RPMI-8226 leukemia 101% | OVCAR-8 ovarian 101% | OVCAR-5 ovarian 43.2% | OVCAR-4 ovarian 43.3% | SK-OV-3 ovarian 62.6% | IGROV1 ovarian 66.2% | OVCAR-3 ovarian 88.8% | HS 578T breast 103%

O=C(Nc1nc(-c2ccccc2Cl)cs1)c1cc(-c2ccccc2)nc2ccc(Cl)cc12
inactive: SK-MEL-2 melanoma 69.9% | EKVX NSCLC 92.2% | SN12C renal 37.9% | UO-31 renal 52.3% | TK-10 renal 88% | ACHN renal 84.9% | CAKI-1 renal 81.5% | CCRF-CEM leukemia 18.8% | MOLT-4 leukemia 25.8% | SR leukemia 21.9% | RPMI-8226 leukemia 21.4% | OVCAR-8 ovarian 19.2% | OVCAR-5 ovarian 93.2% | OVCAR-4 ovarian 76% | SK-OV-3 ovarian 95.5% | IGROV1 ovarian 59.7% | OVCAR-3 ovarian 28.1% | HS 578T breast 76.4% | NCI/ADR-RES ovarian 16.5%

CCCCCCOc1ccc(/C=N/Nc2cc(C)nc3ccc(Br)cc23)cc1
active: SK-MEL-2 melanoma -14% | EKVX NSCLC -21.2% | SN12C renal -88.9% | UO-31 renal -97.5% | TK-10 renal -85.7% | ACHN renal -98.3% | CAKI-1 renal -72.4% | CCRF-CEM leukemia -23.3% | MOLT-4 leukemia -51.4% | SR leukemia -32.2% | RPMI-8226 leukemia -42.4% | OVCAR-8 ovarian -36.1% | OVCAR-5 ovarian -92.7% | OVCAR-4 ovarian -88.5% | IGROV1 ovarian -85.3% | OVCAR-3 ovarian -91.6% | HS 578T breast -40.4%
inactive: SK-OV-3 ovarian 101%

COc1ccccc1/C=N/NC1=NC2C(N1)N(C)C(=O)N2C (stereo not drawn)
inactive: SK-MEL-2 melanoma 104% | EKVX NSCLC 99.8% | SN12C renal 100% | UO-31 renal 86.2% | TK-10 renal 125% | ACHN renal 102% | CAKI-1 renal 91.7% | A498 renal 97.4% | MOLT-4 leukemia 102% | SR leukemia 110% | RPMI-8226 leukemia 119% | OVCAR-8 ovarian 103% | OVCAR-5 ovarian 102% | OVCAR-4 ovarian 106% | SK-OV-3 ovarian 95.4% | IGROV1 ovarian 96.4% | OVCAR-3 ovarian 107% | HS 578T breast 95.1%

NC(=O)CN1CCN(c2ccccc2Cl)CC1
inactive: SK-MEL-2 melanoma 92.4% | EKVX NSCLC 108% | SN12C renal 109% | UO-31 renal 82.7% | TK-10 renal 116% | ACHN renal 103% | CAKI-1 renal 96.4% | CCRF-CEM leukemia 115% | MOLT-4 leukemia 111% | SR leukemia 99.5% | RPMI-8226 leukemia 108% | OVCAR-8 ovarian 122% | OVCAR-5 ovarian 99.9% | OVCAR-4 ovarian 124% | SK-OV-3 ovarian 103% | IGROV1 ovarian 108% | OVCAR-3 ovarian 116% | HS 578T breast 102% | NCI/ADR-RES ovarian 108%

O=C1Nc2cc(-c3ccncc3)ccc2/C1=C/c1ccc[nH]1
inactive: SK-MEL-2 melanoma 106% | EKVX NSCLC 46.9% | SN12C renal 99.5% | UO-31 renal 73.7% | TK-10 renal 95.7% | ACHN renal 54% | CAKI-1 renal 87.9% | CCRF-CEM leukemia 104% | MOLT-4 leukemia 96.4% | SR leukemia 15% | RPMI-8226 leukemia 81.8% | OVCAR-8 ovarian 101% | OVCAR-5 ovarian 76.9% | OVCAR-4 ovarian 37.3% | SK-OV-3 ovarian 93.3% | IGROV1 ovarian 80.8% | OVCAR-3 ovarian 85.2% | HS 578T breast 107% | NCI/ADR-RES ovarian 94.6%

Cc1ccc(C2C3CC4CCCCC4N3[C@@]3(C(=O)Nc4cc(Cl)ccc43)C2C(=O)c2nc3ccccc3[nH]2)cc1 (stereo partly drawn)
inactive: SK-MEL-2 melanoma 59.7% | EKVX NSCLC 27.3% | SN12C renal 44.8% | UO-31 renal 19.8% | TK-10 renal 39.6% | ACHN renal 40.5% | CAKI-1 renal 16.5% | CCRF-CEM leukemia 27.8% | SR leukemia 21.2% | OVCAR-8 ovarian 56.7% | OVCAR-5 ovarian 49% | OVCAR-4 ovarian 30.6% | SK-OV-3 ovarian 77.6% | IGROV1 ovarian 26.4% | OVCAR-3 ovarian 33.4% | HS 578T breast 61% | NCI/ADR-RES ovarian 41.7%
active: MOLT-4 leukemia 2.61% | RPMI-8226 leukemia 9.27%

O=C(Nc1ccc2cc3ccc(NC(=O)NC4CCCCC4)cc3nc2c1)NC1CCCCC1
inactive: SK-MEL-2 melanoma 97.3% | EKVX NSCLC 95.1% | SN12C renal 88.2% | UO-31 renal 89.1% | TK-10 renal 100% | ACHN renal 100% | CAKI-1 renal 93.3% | CCRF-CEM leukemia 25.1% | RPMI-8226 leukemia 85.6% | OVCAR-8 ovarian 93.4% | OVCAR-5 ovarian 103% | OVCAR-4 ovarian 92.8% | SK-OV-3 ovarian 95.4% | IGROV1 ovarian 99.9% | OVCAR-3 ovarian 98.2% | HS 578T breast 36.4% | NCI/ADR-RES ovarian 106%
active: MOLT-4 leukemia 9.49% | SR leukemia -0.865%

COc1cccc(NC(=O)c2cccc(-c3cc(=O)c4c(OC)c(OC)c(OC)cc4o3)c2)c1
inactive: SK-MEL-2 melanoma 75.7% | EKVX NSCLC 81.3% | SN12C renal 62.3% | UO-31 renal 31.6% | TK-10 renal 78.8% | ACHN renal 62.5% | CAKI-1 renal 74.7% | CCRF-CEM leukemia 40.5% | MOLT-4 leukemia 48.5% | SR leukemia 41.9% | RPMI-8226 leukemia 17% | OVCAR-8 ovarian 47% | OVCAR-5 ovarian 90.1% | OVCAR-4 ovarian 62.6% | SK-OV-3 ovarian 109% | IGROV1 ovarian 53.3% | OVCAR-3 ovarian 66.6% | HS 578T breast 46.2% | NCI/ADR-RES ovarian 64.8%

C#CC(=O)Nc1cccc2c1cc(C)n2-c1nc2c(c(NCc3ccccc3)n1)CCCC2
active: SK-MEL-2 melanoma -74.5% | EKVX NSCLC -39.3% | SN12C renal -66.2% | UO-31 renal -76% | TK-10 renal -98.1% | ACHN renal -73.6% | CAKI-1 renal -43.2% | CCRF-CEM leukemia -26.5% | MOLT-4 leukemia -33.4% | SR leukemia -32.2% | RPMI-8226 leukemia -22.3% | OVCAR-8 ovarian -14% | OVCAR-5 ovarian -16% | OVCAR-4 ovarian -35.7% | SK-OV-3 ovarian -94.4% | IGROV1 ovarian -28.1% | OVCAR-3 ovarian -9.24% | HS 578T breast -7.53% | NCI/ADR-RES ovarian 6.91%

C(=C\c1n(Cc2ccc3ccccc3c2)c(-c2ccccc2)c(-c2ccccc2)[n+]1Cc1ccc2ccccc2c1)/c1ccccc1
active: SK-MEL-2 melanoma -68.7% | EKVX NSCLC -77.5% | SN12C renal -91% | UO-31 renal -99.1% | TK-10 renal -81.8% | ACHN renal -94.9% | CAKI-1 renal -100% | CCRF-CEM leukemia -17.8% | MOLT-4 leukemia -43.5% | SR leukemia -37.4% | RPMI-8226 leukemia -43.9% | OVCAR-8 ovarian -65.3% | OVCAR-5 ovarian -95% | OVCAR-4 ovarian -85.8% | SK-OV-3 ovarian -60.1% | IGROV1 ovarian -81.4% | OVCAR-3 ovarian -90.3% | HS 578T breast -42.8% | NCI/ADR-RES ovarian 8.24%
